Consider 57 molecules from PubChem BioAssay AID463173 (ICCB-Longwood Screening Facility, Harvard Medical School, 2010).

Out of some 52,000 compounds screened, about 4,300 (8.3%) were called active. Many of the other results were omitted from the sample, so actives are more common in it than they were. Values without a mark were called inactive. No stated cut-off is given here; in the data, active means survival mostly below about 52% (no sharp cut-off); inactive means mostly above about 56%.

The experiment relates to DeltatarO mutant. Nature of the experiment: growth inhibition of S. aureus wild type versus tarO mutant, primary screen, teichoic acid synthesis inhibitors, RN4220, OD600 (AID 463173). As to conditions: OD600, 18 h, stronger effect = lower value, screened at 18.75 µg/mL (by protocol).
Turning to `COc1ccc(S(=O)(=O)N2CCN(C(=O)c3cc(-c4ccc(Br)cc4)n[nH]3)CC2)cc1OC`, the survival is 73%.
Consider `CCN1CCSc2ccc(C(=O)NCc3ccccc3Br)cc21`, for which the survival was 62%.
The value for `O=C(NCC(c1cccnc1)N1CCc2ccccc21)c1cccc(C(F)(F)F)c1` (configuration not stated) was 45% (active); that for `CC(C)CCNC(=O)C1CCC(Cn2c(=O)c3sccc3n(CC(=O)NC(C)C)c2=O)CC1` (configuration not stated) was 95%; that for `COc1ccc(NC(=O)CC2Nc3ccccc3NC2=O)cc1` (configuration not stated) was 61% (active).
With `O=C(/C(=N/O)n1cncn1)c1ccc(Cl)cc1Cl` the figure was 72%; with `COc1cc(C(=O)NCC(c2cccnc2)N2CCc3ccccc32)cc(OC)c1OC` (configuration not stated), 44% (active); with `Cc1ccc(NS(=O)(=O)c2ccc3c(c2)CCCN3C(=O)C2CCC2)c(C)c1`, 85%.
On to `Cc1ccc(NS(=O)(=O)c2c(C)nc3sccn3c2=O)c(Cl)c1`, for which the survival is 132%.
The value for `COc1ccc(CC(=O)NC2CC(=O)N(c3ccc(C)c(C)c3)C2)cc1OC` (configuration not stated) was 63%.
For `CCOC(=O)c1cc(=O)n2[nH]c(-c3ccc(Br)cc3)cc2n1`, the survival was 93%.
With `CCc1ccc(NC(=O)Cn2c(=O)c(-c3ccccc3NC(C)=O)nc3ccccc32)cc1` the figure was 44% (active).
With `CCc1ccc(Sc2cc(C(=O)O)c3ccccc3n2)cc1` the figure was 78%; with `COc1cccc(CNC(=O)CCn2c(=O)c3cccn3c3cccnc32)c1OC`, 98%.
The value for `COc1cccc(NC(=O)CSc2nc(C)c(Cc3ccccc3)c(=O)[nH]2)c1` was 58%; that for `CC(=O)Nc1ccc(I)cc1C(=O)O` was 95%; that for `COc1cccc(OCCSc2nc3ccccc3n2CC(=O)N2CCCCC2)c1` was 42% (active).
For `Cn1cnc2c(=O)oc3ccc(S(=O)(=O)N4CCN(c5ccccc5)CC4)cc3c21`, the survival was 77%.
The value for `COC(=O)c1ccc2c(=O)n(CCCCCC(=O)NCCc3ccc(Cl)cc3)c(=O)[nH]c2c1` was 52% (active).
For the molecule `CCOc1no[n+]([O-])c1-c1ccccc1`, the survival was 90%.
With `COC(=O)c1ccc(NC(=O)CN2CCCN(Cc3ccc(Cl)cc3)S2(=O)=O)cc1` the figure was 94%.
Consider `COc1ccc(OC)c(NC(=O)c2cc3c(n(-c4ccc(Cl)cc4)c2=O)CC(C)(C)CC3=O)c1`, for which the survival was 69%.
With `COc1cc2ccccc2cc1C(=O)Nc1cccc(-c2nc3cc(C)c(C)cc3o2)c1` the figure was 41% (active); with `NCC1Cc2ccccc2O1` (configuration not stated), 103%; with `CN(C)C(=O)c1ccc(S(=O)(=O)NCc2ccccc2Cl)s1`, 94%.
Take `Cc1ccccc1-c1noc(-c2ccc(N3CCC(C)CC3)c([N+](=O)[O-])c2)n1`: the survival is 55%.
With `CNS(=O)(=O)c1cn(CC(=O)Nc2ccc(F)cc2F)cc1S(=O)(=O)NC` the figure was 0% (active).
With `COc1cc(C2c3c(-c4ccccc4O)n[nH]c3C(=O)N2CCO)ccc1OCc1ccccc1` (configuration not stated) the figure was 77%; with `Cc1cccc(N2CCN(c3ncnc4c3nc3n4CCCCC3)CC2C)c1` (configuration not stated), 101%.
With `CCCCOc1ccc(C2c3c(oc4ccccc4c3=O)C(=O)N2c2nc(C)c(C(=O)OCC)s2)cc1OC` (configuration not stated) the figure was 55%; with `CC(C)(C)c1ccc(C(=O)NCC(c2cccnc2)N2CCc3ccccc3C2)cc1` (configuration not stated), 98%; with `CCS(=O)(=O)N1CCc2cc(C(=O)NCc3ccc(OC)cc3)ccc21`, 89%.
Regarding `O=S(=O)(Nc1ccc(-c2ccc(N3CCCC3)nn2)cc1)c1ccc(C(F)(F)F)cc1`, the survival was 72%.
The value for `CCOc1ccc(NC(=O)CSc2ncc3c(n2)-c2ccc(Cl)cc2N(Cc2ccccc2)S3(=O)=O)cc1` was 99%; that for `FC(F)(F)c1cc(-c2ccccc2)nc2cc(-c3ccc(Br)cc3)nn12` was 42% (active).
In the case of `CC(=O)N1CCOc2cc(S(=O)(=O)Nc3cc(C(F)(F)F)ccc3Cl)c(C)cc21`, the survival was 94%.
The value for `COc1ccc(NCc2cc3cc4c(cc3n(CC(=O)Nc3ccc(C)cc3)c2=O)OCO4)cc1` was 67%.
Turning to `COc1ccc(OC)c(NC(=O)c2cc(C3CC3)nc3c2c(C)nn3-c2ccc(C)cc2)c1`, the survival is 64%.
With `Cc1oc(-c2ccccc2F)nc1CSCC(=O)NCCc1ccccc1` the figure was 94%; with `CCOC(=O)c1cccc(Nc2cc(C)nc(C)n2)c1`, 65%.
Consider `CC(Oc1ccc(F)cc1)C(=O)N1CCC(c2nc3ccccc3s2)CC1` (configuration not stated), for which the survival is 58%.
With `Cc1ccccc1Nc1c(-c2c[nH]c3ccccc23)nc2ccccn12` the figure was 69%; with `COCCCNC(=O)c1c(NC(=O)c2nc(S(C)(=O)=O)ncc2Cl)sc2c1CCCC2`, 53%; with `CCN(CC)S(=O)(=O)c1nnc(NC(=O)COc2ccccc2)s1`, 100%.
For the molecule `CC1CCN(C(=O)Cn2c(=O)oc3cc(S(=O)(=O)N4CCCCC4)ccc32)CC1`, the survival is 86%.
With `CN(C)c1ccc(-c2nc(-c3ccccn3)no2)cc1[N+](=O)[O-]` the figure was 42% (active); with `COc1ccccc1Nc1c2c(nc3ccc(NC(=O)c4ccc(OC)c(OC)c4)cc13)CCCC2`, 59%; with `Cc1cn2c(=O)cc(COC(=O)COc3ccccc3C)nc2s1`, 76%.
The value for `COc1ccc(OC)c(NC(=O)Nc2c(C)n(C)n(-c3ccccc3)c2=O)c1` was 88%; that for `Cc1ccc(S(=O)(=O)N2CCCc3cc(NS(=O)(=O)c4cccc(Cl)c4)ccc32)cc1` was 68%; that for `CCCN1CCN(CCCNC(=O)c2ccc3c(c2)sc2nc(-c4ccc(C)cc4)cn23)CC1` was 18% (active).
`COc1ccc(-n2c(SCc3nc(-c4ccc(C)cc4)no3)nnc2-c2ccccc2)cc1`: the survival was 60%.
With `Cc1ccc2cc(CN(CCN(C)C)C(=O)NC3CCCCC3)c(=O)[nH]c2c1` the figure was 101%.
Consider `Cc1cccn2c(Nc3ccccc3)c(-c3ccc(N4CCOCC4)cc3)nc12`, for which the survival is 113%.
Turning to `CCN(c1cccc(C)c1)S(=O)(=O)c1cc2c(cc1C)n(C)c(=O)c(=O)n2C`, the survival was 85%.
On to `Cc1nc2sccn2c(=O)c1S(=O)(=O)Nc1cccc(Cl)c1C`, for which the survival was 68%.
The value for `CCOc1ccc(NC(=O)C(CC)n2nc(-c3ccc(C)c(C)c3)ccc2=O)cc1` (configuration not stated) was 68%.
